Reference: PubChem BioAssay (NCI)
This is part of a sample that, as a whole, favours compounds with a hit. Of some 83,000 tested, about 20% had one in any assay.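 Growth was measured after 48 h exposure to one concentration of compound in 96-well plates. Values under 10 count as active.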 Values without a mark were called inactive. Active and inactive are the calls of the source.

What was measured:
Assay in all cases: NCI-60 one-dose screen, 48 h (100 = growth as untreated, 0 = no growth, -100 = all killed)
Details in all cases: 10 µM unless noted
SK-MEL-2 melanoma = test system: SK-MEL-2 melanoma
SN12C renal = test system: SN12C renal
UO-31 renal = test system: UO-31 renal
TK-10 renal = test system: TK-10 renal
ACHN renal = test system: ACHN renal
CAKI-1 renal = test system: CAKI-1 renal
A498 renal = test system: A498 renal
CCRF-CEM leukemia = test system: CCRF-CEM leukemia
MOLT-4 leukemia = test system: MOLT-4 leukemia
SR leukemia = test system: SR leukemia
RPMI-8226 leukemia = test system: RPMI-8226 leukemia
OVCAR-8 ovarian = test system: OVCAR-8 ovarian
OVCAR-5 ovarian = test system: OVCAR-5 ovarian
OVCAR-4 ovarian = test system: OVCAR-4 ovarian
SK-OV-3 ovarian = test system: SK-OV-3 ovarian
IGROV1 ovarian = test system: IGROV1 ovarian
OVCAR-3 ovarian = test system: OVCAR-3 ovarian
HS 578T breast = test system: HS 578T breast
NCI/ADR-RES ovarian = test system: NCI/ADR-RES ovarian
EKVX NSCLC = test system: EKVX NSCLC

Row | SMILES | growth (SK-MEL-2 melanoma) | growth (SN12C renal) | growth (UO-31 renal) | growth (TK-10 renal) | growth (ACHN renal) | growth (CAKI-1 renal) | growth (A498 renal) | growth (CCRF-CEM leukemia) | growth (MOLT-4 leukemia) | growth (SR leukemia) | growth (RPMI-8226 leukemia) | growth (OVCAR-8 ovarian) | growth (OVCAR-5 ovarian) | growth (OVCAR-4 ovarian) | growth (SK-OV-3 ovarian) | growth (IGROV1 ovarian) | growth (OVCAR-3 ovarian) | growth (HS 578T breast) | growth (NCI/ADR-RES ovarian) | growth (EKVX NSCLC)
1 | O=S(=O)(NCCNc1nccc(-n2cnc3ccccc32)n1)c1ccc(Br)cc1 | 108% | 91.5% | 79.8% | 103% | 93.6% | 81.5% | 76.3% | 101% | 95.9% | 75.1% | 79.7% | 95.6% | 94% | 82.2% | 99.9% | 90.7% | 103% | 85.7% | 97.6% | 
2 | C=C=COc1cccc(/C(N)=N/C(N)=N/c2nc3ccccc3s2)c1 | 104% | 66.7% | 31.2% | 133% |  | 36.9% | 79.7% | 32% | 47.4% | 6.37% (active) | 106% | 62.8% | 83.4% | 89.4% | 102% | 57.7% | 100% | 59.9% | 88.5% | 55.8%
3 | CC(=O)C1=C(C)NC(NN)=NC1c1cccc(Cl)c1 (centres undefined) | 112% | 98.2% | 85.9% | 152% | 99.4% | 91% | 93.2% | 97% | 96.8% | 96.5% | 99.7% | 103% | 99.4% | 104% | 102% | 97.7% | 123% | 114% |  | 
4 | C=C(C=O)[C@@H]1CC[C@]2(COC(C)=O)CC[C@]3(C)C(CC[C@@H]4[C@@]5(C)CC[C@H](OC(C)=O)C(C)(C)[C@@H]5CC[C@]43C)[C@@H]12 (some centres undefined) | -28% (active) | 1.13% (active) | -94% (active) | 35.5% |  | -14.9% (active) | -41% (active) | 10.9% |  | -25.8% (active) | -18.4% (active) | 15.3% | 15.1% | 16.2% | 50.3% | -32.8% (active) | -71.6% (active) | -11.6% (active) |  | 12.9%
5 | COc1cc(-c2ccc3ncnc(NCc4ccccc4)c3c2)cnc1OC | 76.5% | 27.2% | 17.7% | -11.7% (active) | 19.9% | 6.95% (active) | -48.8% (active) | 54.8% | 32.1% | 62.1% | 34.5% | 70.7% | 28.9% | 65.3% | 43.2% | -31.8% (active) | 43.4% | 20% | 68.3% | 
6 | CC1(C)[C@@H](O)CC[C@]2(C)[C@H]3CC[C@@H]4[C@H]5[C@H](C(=O)/C=C\c6ccccn6)CC[C@]5(O)CC[C@@]4(C)[C@]3(C)CC[C@@H]12 | 77.8% | 50.5% | 50.8% | 77.5% |  | 33.9% | 22% | -0.82% (active) | -8.46% (active) | -17.6% (active) | -19.2% (active) | 39.5% | 48.4% | 32.9% | 89.8% | 34.5% | 25.4% | 39.2% | 26.4% | 42.5%
7 | N#Cc1cccc(NC(=O)c2cc(-c3ccc(F)cc3F)ccc2O)c1 | 0.79% (active) | 4.45% (active) | -14.2% (active) | 19.3% |  | -16.7% (active) | -33.1% (active) | 20.1% | 6.28% (active) | 27.3% | -8.42% (active) | 10.8% | 14.6% | 8.85% (active) | 5.89% (active) | 13.2% | 9.74% (active) | 3.15% (active) | 4.64% (active) | 10.3%
8 | CC1(C)CC[C@]23CC[C@]4(C)[C@H](CC[C@@H]5[C@@]6(C)CCCN(CO)C(C)(C)[C@@H]6CC[C@]54C)[C@H]2[C@H]1OC3 | 98.4% | 89.6% | 76.7% | 129% | 96.7% | 62.1% | 107% | 58.5% | 35.4% | 1.43% (active) | 21.8% | 101% | 95.9% | 85.6% | 118% | 69% | 66.6% | 91.3% | 101% | 
9 | c1cn2c(ccc3nc(-c4cn[nH]c4)c4c(c32)CCCC4)n1 | -5.11% (active) | 59.2% | 23% | 30.8% |  | 16.5% | -4.01% (active) | 81.2% | 83.4% |  | 80.7% | 57.1% | 99.4% | 77.9% | -10.1% (active) | 45.3% |  | 31.5% | 77.3% | 90.2%
10 | CCO/C=N/C1=C(C#N)C(c2ccc(OC)cc2)c2sc3c(C)cccc3c2O1 (centres undefined) | 36.5% | 25.2% | 34.3% | 78.5% |  | 33.3% | -15.6% (active) | -2.18% (active) | 16.4% | 17.9% | 0.107% (active) | 29.3% | 34.4% | 85.3% | 50.3% | 27.1% | 7.72% (active) | 16.6% | 10.9% | 39.9%
11 | O=C(Nc1nonc1-c1ccccc1)c1ccc(C(F)(F)F)cc1 | 65.3% | 71.7% | 91.4% | 146% |  | 85.5% | 95.6% | 50.8% | 69.1% | 85.6% | 74.2% | 86.6% | 100% | 91.2% | 112% | 96.4% |  | 101% | 85.2% | 84.6%
12 | COc1cc(/C=C2\C(=O)Nc3cc(Cl)ccc32)ccc1OCc1ccc(F)cc1 | 99.8% | 95.9% | 79.8% | 185% | 93.6% |  |  |  | 100% | 97.5% | 113% | 98.7% | 98.6% | 83.2% | 97.2% |  | 102% | 91.7% | 101% | 76.5%
13 | CC(C)C[C@@H]1N[C@@]2(C(=O)Nc3ccccc32)[C@@H](c2ccc(F)cc2)[C@@H]1C(=O)c1ccc(O)cc1 | 102% | 96.5% | 58.3% | 120% |  | 67.3% | 94.5% | 85% | 77.5% | 73.5% | 91.2% | 97.1% | 95.6% | 89.6% | 108% | 53.4% |  | 84.5% | 94.1% | 79.9%
14 | CN1CCN(Cc2ccc(NC(=O)c3cncc(C#Cc4cnc5ccc(OCC6(C)COC6)nn45)c3)cc2C(F)(F)F)CC1 | -75.7% (active) | -76.2% (active) | -91.8% (active) | -73.7% (active) |  |  | -97.7% (active) | 1.98% (active) | 1.9% (active) | -13.9% (active) | -17.7% (active) | -15.3% (active) | -73.2% (active) | -54.7% (active) | -90.8% (active) | -63.8% (active) | -74.5% (active) | -50.2% (active) | -58.1% (active) | -83.3% (active)
15 | NC(N)=Nc1ccc(Oc2ccc(Nc3ccc(Cl)c(C(F)(F)F)c3)cc2)cc1 | 91.6% | 31.7% | 69.8% | 95.6% | 73.4% | 69.4% | 68.3% | 20.3% | 18.5% | -4.22% (active) | 41.9% | 55.1% | 66.2% | 52.3% | 89.4% | -7.75% (active) | -21.8% (active) | 56.1% | 91.9% | 
